# “And” between values parts separate entries of the source, which are not always exact repeats. Equal values may be shown once. Inconclusive results are not listed. The source made the active and inactive calls. The call rests on the fitted dose curve; in most records, active means well fitted cell-killing curve with a large enough effect; inconclusive means small, poorly fitted or top-dose-only effect; inactive means no such curve, though single readings can be large or run the other way.
# Assay: qHTS of pediatric cancer cell lines to identify multiple opportunities for drug repurposing: Confirmatory screen for BT-37 cells (AID 1347117);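 further: viability measured after 48 h of compound exposure; nearly all actives have a fitted effect of over 55% in size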;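 on activity change, negative = cytotoxic: plate controls were DMSO for no effect and bortezomib for full effect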
# Conditions: BT-37 pediatric cancer cells, viability; series mostly up to 45.9 µM; activity change, negative = cytotoxic: at the top concentration
# In short: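 Viability after 48 h compound treatment at 37C, 500-1,000 cells/well, read as ATP luminescence with CellTiter-Glo. Primary screens used 11-point (MIPE, 0.78 nM-46 µM) or 8-point (NPC, 0.59 nM-46 µM) final concentrations; follow-up screens used 11-point dilutions.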
# Potency means the concentration at half of the fitted maximal effect.
SMILES,Potency,"activity change, negative = cytotoxic"
CN(C)C(=S)SSC(=S)N(C)C,1.04 µM (active),
CC1Sc2c(C(=O)O)c(=O)c3cc(F)c(N4CCNCC4)cc3n21 (centres undefined),,-13% (inactive)
Cc1ccc([N+](=O)[O-])[c]2c1[O][Hg]2,1.47 µM (active),
C[C@@H]1O[C@@H](O[C@@H]2C=C3CC[C@@H]4[C@H](CC[C@]5(C)[C@@H](c6ccc(=O)oc6)CC[C@]45O)[C@@]3(C)CC2)[C@H](O)[C@H](O)[C@H]1O,0.0147 µM (active),
CCCCCCCCCCCC[N+](C)(C)CCOc1ccccc1,20.8 µM (active),
CC[n+]1c(-c2ccccc2)c2cc(N)ccc2c2ccc(N)cc21,1.04 µM (active),
CCCCCCCCC(=O)NCc1ccc(O)c(OC)c1,,-5.17% (inactive)
COc1ccc2c(C(=O)c3ccc(Cl)cc3)c(C)n(CC(=O)O)c2c1,,-3.37% (inactive)
CCc1ccc(C2CCNCC2)cc1,,-11% (inactive)
COC(=O)C1=CCCN(C)C1,,4.75% (inactive)
C[C@@H]1C[C@@H]([C@H](O)CC2CC(=O)NC(=O)C2)C(=O)[C@@H](C)C1,1.04 µM (active) and 1.17 µM (active),
ClC1=C(Cl)C2(Cl)C(CBr)CC1(Cl)C2(Cl)Cl (centres undefined),,-12.6% (inactive)

# Assay: qHTS of pediatric cancer cell lines to identify multiple opportunities for drug repurposing: Confirmatory screen for TC32 cells (AID 1347118);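 further: cells exposed to compound for 48 h before the read; nearly all actives have a fitted effect of over 65% in size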; on activity change, negative = cytotoxicity: on the % scale 0 is the no-effect control and ±100 the full control effect
# Conditions: TC32 Ewing sarcoma cells viability qHTS; series mostly up to 45.9 µM; activity change, negative = cytotoxicity: at the top concentration
# In short: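 TC32 cells, 500-1,000/well in growth medium, compound-treated 48 h at 37 °C; viability from CellTiter-Glo luminescence. Primary screen: MIPE 11-point (0.78 nM–46 µM final), NPC 8-point (0.59 nM–46 µM final); confirmatory at 11-point dilutions.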
SMILES,Potency,"activity change, negative = cytotoxicity"
CN(C)C(=S)SSC(=S)N(C)C,1.04 µM (active),
CC1Sc2c(C(=O)O)c(=O)c3cc(F)c(N4CCNCC4)cc3n21 (centres undefined),18.5 µM (active),
Cc1ccc([N+](=O)[O-])[c]2c1[O][Hg]2,0.261 µM (active),
C[C@@H]1O[C@@H](O[C@@H]2C=C3CC[C@@H]4[C@H](CC[C@]5(C)[C@@H](c6ccc(=O)oc6)CC[C@]45O)[C@@]3(C)CC2)[C@H](O)[C@H](O)[C@H]1O,0.0233 µM (active),
CCCCCCCCCCCC[N+](C)(C)CCOc1ccccc1,7.37 µM (active),
CN1[C@@H]2CC[C@H]1CC(OC(=O)c1cc(Cl)cc(Cl)c1)C2 (some centres undefined),,-15.5% (inactive)
CC[n+]1c(-c2ccccc2)c2cc(N)ccc2c2ccc(N)cc21,1.17 µM (active),
COc1ccc(C(=O)N2CCCC2=O)cc1,14.7 µM (active),
CCCCCCCCC(=O)NCc1ccc(O)c(OC)c1,5.22 µM (active),
COc1ccc2c(C(=O)c3ccc(Cl)cc3)c(C)n(CC(=O)O)c2c1,16.5 µM (active),
COC(=O)C1=CCCN(C)C1,10.4 µM (active),
C[C@@H]1C[C@@H]([C@H](O)CC2CC(=O)NC(=O)C2)C(=O)[C@@H](C)C1,465 nM (active) and 522 nM (active),

# — PubChem BioAssay (NCATS)
